Measurements as given in PubChem BioAssay (NCATS).
Results filed as inconclusive are left out. Active and inactive are the calls of the source. Calls come from the whole dose curve; as a rule, active = well fitted cell-killing curve with a large enough effect; inconclusive = small, poorly fitted or top-dose-only effect, or effect the other way; inactive = no such curve, though single readings can be large or run the other way.

Assay: Quantitative highthroughput screen to assess conditional lethalithy of SEM cells grown in RPMI1640 with unreated serum (RPMI+s) (AID 1963883); note: nearly all actives have a fitted effect of over 35% in size
Details: SEM B-ALL cells, CellTiter-Glo viability, 48 h; series mostly up to 45.8 µM; viability: at the top concentration
From the text: Assay Provider: Jason Cantor Ph.D.
Department of Biochemistry
University of Wisconsin-Madison, Madison, WI, USA
Chemical screening studies have identified drug sensitivities across hundreds of cancer cell lines but most putative therapeutics fail to translate. Discovery and development of drug candidates in models that more accurately reflect nutrient levels in human blood is a major challenge. Here we performed high-throughput screens in conventional versus Human Plasma-Like Medium (HPLM) to identify compounds that were "missed" when screening using the artificial culture condition. Sets of conditional anticancer compounds spanned phases of clinical development and included non-oncology drugs were assessed. […] We also traced conditional phenotypes for several chemotherapeutics to availability of HPLM-specific metabolites and confirmed others for compounds whose reported targets are encoded by nonessential genes. Our findings establish generalizable strategies for exploiting conditional lethality in HPLM to reveal therapeutic candidates and mechanisms of action in cancer cells.
Described herein are the results of each viability screens against three cell lines: NOMO1 (an acute myeloid leukemia cell line); P12-Ichikawa (a T-cell acute lymphoblastic leukemia); and SEM (a B-cell ALL). Each assay was screened using 3 different cell culture media: homemade human plasma-Like medium with 10% dialyzed fetal bovine serum (HPLM+ds); RPMI1640 with 10% untreated FBS and 5mM glucose (RPMI+s); and RPMI1640 with 10% dialyzed fetal bovine serum and 5 mM glucose (RPMI+ds).
PROTOCOL TABLE (as described by Inglese J, Shamu CE and Guy RK. 2007)
SEQUENCE No. (e.g., 1, 2, 3, etc.); […] (e.g., Cells, Incubation, Reagent, etc.); VALUE and DESCRIPTION.
1; Cells; 5 uL; white, solid bottom 1536-well Greiner assay plate.
2; Compounds; 23 nL; Kalypsis pin tool (Wako USA) equipped with a 1536-well pin head to transfer to the assay plates.
3; Incubation; 48 hours; 37C incubation.
4; Reagent; 3 uL; CellTiter Glo (Promega).
5; Incubation; 5 min, room temperature
6; Detection; Luminescence, Viewlux PerkinElmer.
NOTES (numbers refer to Sequence numbers above)
1. Briefly, 5 ul of cell reagent was dispensed using a Multidrop Combi Dispenser. The NOMO1 and SEM cells were plated at 500 cells/well and the P12-Ichikawa line at 1000 cells/well.
2. After seeding the cells, 23 nL of MIPE 4.1 library compounds (in DMSO) were added to each plate using a Kalypsys 1536 Pintool dispenser. Bortezomib at final concentration of […] and DMSO were added to each plate as positive and negative controls respectively. For each screen, MIPE 4.1 compounds were added over an eleven-point concentration range […] in 3-fold dilutions.
3. Each plate was covered with a stainless steel gasketed lid to prevent evaporation and incubated for 48 hour at 37C, 95% relative humidity, and 5% CO2.
4-5. Three microliter CellTilter-GloTM luminescent substrate mix (Promega) reagent was added to the assay plate and incubated at room temperature for 5 min.
6. The luminescence signal was measured using a ViewLux (PerkinElmer) multiplate reader with a 2 second exposure time per plate. Data for each compound were normalized as percent viability such that measurements for DMSO and the empty well controls in each plate were defined as 100% and 0%, respectively.
Potency is the fitted concentration of half-maximal effect.

| Compound | Potency | viability |
| --- | --- | --- |
| NC1=NC(=O)N2CC12 (stereo not given) | 1870 nM (active) | – |
| C[C@@H]1[C@@H](C(=O)C[C@H]2O[C@@H]3O[C@]4(C)CC[C@@H]5[C@H](C)CC[C@@H]([C@H]2C)[C@@]35OO4)O[C@@H]2O[C@]3(C)CC[C@H]4[C@H](C)CC[C@@H]1[C@@]24OO3 | 14800 nM (active) | – |
| CNC(=O)c1ccc(N2C(=S)N(c3ccc(C#N)c(C(F)(F)F)c3)C(=O)C23CCC3)cc1F | – | 101% (inactive) |
| O=C(Nc1ccncc1)C(=O)c1cn(Cc2ccc(Cl)cc2)c2ccccc12 | 52.6 nM (active) | – |
| CC(C)[C@]12O[C@@H]1[C@@H]1O[C@]13[C@]1(O[C@H]1C[C@@H]1C4=C(CC[C@@]13C)C(=O)OC4)[C@H]2O | 1.2 nM (active) | – |
| CC[C@@H]1[C@@H](C)O[C@@](O)([C@@H](C)[C@H](O)[C@H](C)[C@H]2OC(=O)C=CC=C[C@@H](C)[C@@H]([C@@H](C)[C@@H](O)[C@H](C)[C@@]3(O)C[C@H](O[C@H]4C[C@H](O)[C@H](O)[C@H](C)O4)[C@H](CC)[C@@H](C)O3)OC(=O)C=CC=C[C@@H]2C)C[C@H]1O[C@H]1C[C@H](O)[C@H](O)[C@H](C)O1 | 2640 nM (active) | – |
| Cc1ccccc1-n1c(Cn2cnc3c(N)ncnc32)nc2cccc(C)c2c1=O | 1180 nM (active) | – |
| C[C@@H]1CC[C@H]2[C@@H](C)C(=O)O[C@@H]3O[C@@]4(C)CC[C@H]1[C@]32OO4 | – | 101% (inactive) |
| COc1cc(OC)c(OC)cc1C=O | – | 90.9% (inactive) |
| CCCC[N+]1(C)[C@H]2CC(OC(=O)[C@H](CO)c3ccccc3)C[C@H]1[C@H]1O[C@H]12 (stereo not given in full) | – | 90.1% (inactive) |
| C[C@]12CC[C@H]3[C@@H](CCC4=CC(=O)CC[C@@]43C)[C@H]1CC[C@H]2O | – | 85.2% (inactive) |
| COc1ccc2c(c1OC)CN1CCc3cc4c(cc3C1C2)OCO4 (stereo not given) | 372 nM (active) | – |
| CN1C(=O)CCS(=O)(=O)C1c1ccc(Cl)cc1 (stereo not given) | – | 97.5% (inactive) |
| CN(C)CCN(C)CCc1ccc(Cl)c(Cl)c1 | – | 102% (inactive) |
| CC(N[C@H]1C[C@H]1c1ccccc1)c1ccc2c(c1)OCCO2 (stereo not given in full) | – | 102% (inactive) |
| COc1cc2cc(c1Cl)N(C)C(=O)C[C@H](OC(=O)C(C)C)[C@]1(C)O[C@H]1[C@H](C)[C@@H]1C[C@@](O)(NC(=O)O1)[C@H](OC)C=CC=C(C)C2 | – | 1.57% (inactive) |
| CCN1CCN(C(=O)Cc2ccc(Nc3ncc(F)c(Nc4ccc(C(=O)Nc5ccccc5Cl)cc4)n3)cc2)CC1 | 5900 nM (active) | – |
| CN1C(=O)COc2c(C(=O)NC3CN4CCC3CC4)cc(Cl)cc21 (stereo not given) | – | 101% (inactive) |
| C[C@]12CC[C@H](O)CC1=CC[C@H]1[C@H]3CCC(=O)[C@@]3(C)CC[C@@H]12 | – | 91.3% (inactive) |
| C[C@]12CC[C@H]3[C@@H](CC[C@@]45O[C@H]4C(O)=C(C#N)C[C@]35C)[C@H]1CC[C@H]2O | 18700 nM (active) | – |

| Compound | Potency | viability |
| --- | --- | --- |
| CC(=Cc1csc(C)n1)[C@@H]1C[C@H]2O[C@]2(C)CCC[C@H](C)[C@@H](O)[C@@H](C)C(=O)C(C)(C)[C@@H](O)CC(=O)O1 | – | 14.1% (inactive) |
| O=C(Oc1ccc([N+](=O)[O-])cc1)N1CCC(C(O)(c2ccc3c(c2)OCO3)c2ccc3c(c2)OCO3)CC1 | – | 99.3% (inactive) |
| C=C[C@@H]1CN2CCC1C[C@@H]2[C@@H](O)c1ccnc2ccccc12 (stereo not given in full) | 16600 nM (active) | – |
| C[C@@H]1C[C@@H]([C@H](O)CC2CC(=O)NC(=O)C2)C(=O)[C@@H](C)C1 | 332 nM (active) | – |
| Cc1cc(SCc2sc(-c3ccc(C(F)(F)F)c(F)c3)nc2C)ccc1OCC(=O)O | – | 105% (inactive) |
| NC1CC1c1ccccc1 (stereo not given) | – | 94.1% (inactive) |
| CN(C)[C@@H]1C(=O)C(C(N)=O)=C(O)[C@@]2(O)C(=O)C3=C(O)c4c(O)cccc4[C@@](C)(O)[C@H]3C[C@@H]12 | – | 98.2% (inactive) |
| Cc1sc2c(c1C)C(c1ccc(Cl)cc1)=N[C@@H](CC(=O)OC(C)(C)C)c1nnc(C)n1-2 | 235 nM (active) | – |
| O=P1(NCCCl)OCCCN1CCCl (stereo not given) | 14800 nM (active) | – |
| C=CCON=C(C[C@H]1O[C@@H]2O[C@]3(C)CC[C@@H]4[C@H](C)CC[C@@H]([C@H]1C)[C@@]24OO3)[C@H]1O[C@@H]2O[C@]3(C)CC[C@H]4[C@H](C)CC[C@@H]([C@@H]1C)[C@@]24OO3 | 1050 nM (active) | – |
| c1ccc2c(CN3CCNCC3)cccc2c1 | – | 95.2% (inactive) |
| Clc1ccccc1C(c1ccccc1)(c1ccccc1)n1cccn1 | – | 85.9% (inactive) |
| COC1(CS(=O)c2ccccc2)CCN(CCc2c[nH]c3ccc(F)cc23)CC1 (stereo not given) | – | 95.3% (inactive) |
| Cc1ncc(OC[C@@]2(c3cccc(F)c3)C[C@H]2C(=O)Nc2ccc(F)cn2)c(C)n1 | – | 85.6% (inactive) |
| CCN1C[C@]2(OC(=O)c3ccccc3NC(C)=O)CC[C@H](OC)[C@@]34[C@H]5CC6[C@@H](OC)C[C@](O)(C(C[C@@H]23)[C@@H]14)[C@@]5(O)[C@@H]6OC | 6620 nM (active) | – |
| CC1=C(O)C(=O)C=C2C1=CC=C1[C@@]2(C)CC[C@@]2(C)[C@@H]3C[C@](C)(C(=O)O)CC[C@]3(C)CC[C@]12C | 2640 nM (active) | – |
| NCC1(CC(=O)O)CCCCC1 | – | 97.8% (inactive) |
| O=C(O)CNC(=O)c1c(O)c2ccccc2n(Cc2ccccc2)c1=O | – | 92.3% (inactive) |
| O=C(O)CCCc1ccc(N(CCCl)CCCl)cc1 | 23500 nM (active) | – |
| O=C(O)C(=O)c1cn(Cc2ccccc2)c2ccc(-c3ccc(OC(F)(F)F)cc3)cc12 | – | 94.5% (inactive) |
